Reference: PubChem BioAssay AID1159580 (chemical genetic matrix, 2015)
Several values for one entry are separate records, joined by “and”; a condition that tells them apart may be missing. Identical values can stand only once. The whole screen tested about 5,500 compounds, of which about 2,000 (36%) were called active. Inconclusive results (about 18%) are left out. Cut-off read from the data, not from the text of the source: active = normalized growth mostly below about 0.91 (no sharp cut-off); inconclusive = no clear call, values can overlap the other calls; inactive = mostly above about 0.92. The list shows a part of the results.

Experiment: chemical genetic growth profiling, strain panel (AID 1159580);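 note: tested at 20 µM; growth read once vehicle control cultures reached saturation at 30 °C; 1 = growth at the plate median or of vehicle wells; lower values mean less growth of the strain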
Details: S. cerevisiae deletion strains, growth OD

Measured: normalized growth

CCC(=O)O[C@H]1CCC2C3CCc4cc(O)ccc4C3CC[C@@]21C (stereo partly drawn)
inactive: locus YAL021C, strain ccr4, stronger effect = lower value 0.97 | locus YAL026C, strain drs2, stronger effect = lower value 1 | locus YAL030W, strain snc1, stronger effect = lower value 0.988 | locus YBL061C, strain skt5, stronger effect = lower value 0.98 | locus YBR009C, strain hhf1, stronger effect = lower value 0.957 | locus YBR021W, strain FUR4, stronger effect = lower value 0.908 | locus YBR023C, strain chs3, stronger effect = lower value 0.981 | locus YBR171W, strain sec66, stronger effect = lower value 0.997 | locus YBR229C, strain ROT2, stronger effect = lower value 0.999 | locus YBR231C, strain swc5, stronger effect = lower value 0.974 | locus YBR279W, strain paf1, stronger effect = lower value 1 | locus YCL011C, strain gbp2, stronger effect = lower value 0.962 | locus YCL016C, strain dcc1, stronger effect = lower value 0.992 | locus YCL029C, strain bik1, stronger effect = lower value 0.994 | locus YCL061C, strain MRC1, stronger effect = lower value 0.991 | locus YCL069W, strain vba3, stronger effect = lower value 0.997 | locus YCR088W, strain abp1, stronger effect = lower value 0.991 | locus YDL005C, strain med2, stronger effect = lower value 0.966 | locus YDL035C, strain GPR1, stronger effect = lower value 0.975 | locus YDL040C, strain nat1, stronger effect = lower value 1 | locus YDL101C, strain DUN1, stronger effect = lower value 0.951 | locus YDL134C, strain PPH21, stronger effect = lower value 0.956 | locus YDL185W, strain tfp1, stronger effect = lower value 1.01 | locus YDL192W, strain arf1, stronger effect = lower value 1.01 | locus YDR001C, strain nth1, stronger effect = lower value 0.994 | locus YDR069C, strain doa4, stronger effect = lower value 0.97 | locus YDR101C, strain arx1, stronger effect = lower value 0.986 | locus YDR137W, strain rgp1, stronger effect = lower value 0.854 | locus YDR150W, strain NUM1, stronger effect = lower value 1 | locus YDR162C, strain NBP2, stronger effect = lower value 0.993 | locus YDR297W, strain sur2, stronger effect = lower value 0.989 | locus YDR318W, strain mcm21, stronger effect = lower value 1 | locus YDR334W, strain swr1, stronger effect = lower value 0.962 | locus YDR335W, strain msn5, stronger effect = lower value 0.99 | locus YDR388W, stronger effect = lower value 0.987 | locus YDR502C, strain sam2, stronger effect = lower value 0.997 | locus YEL003W, strain gim4, stronger effect = lower value 0.984 | locus YEL037C, strain rad23, stronger effect = lower value 0.995 | locus YEL061C, strain CIN8 (second series), stronger effect = lower value 0.969 | locus YEL061C, strain CIN8, stronger effect = lower value 0.999 | locus YER015W, strain faa2, stronger effect = lower value 0.988 | locus YER016W, strain bim1, stronger effect = lower value 0.996 | locus YER110C, stronger effect = lower value 1.02 | locus YER111C, strain swi4, stronger effect = lower value 0.974 | locus YER155C, strain BEM2 (second series), stronger effect = lower value 0.988 | locus YER167W, strain BCK2, stronger effect = lower value 0.933 | locus YFR010W, strain ubp6, stronger effect = lower value 0.956 | locus YGL078C, strain dbp3, stronger effect = lower value 1.01 | locus YGL086W, strain mad1, stronger effect = lower value 0.985 | locus YGL167C, strain pmr1, stronger effect = lower value 0.98 | locus YGL173C, strain kem1, stronger effect = lower value 0.986 | locus YGL227W, strain vid30, stronger effect = lower value 0.976 | locus YGL240W, strain doc1, stronger effect = lower value 0.972 | locus YGL248W, strain PDE1, stronger effect = lower value 0.961 | locus YGL253W, strain hxk2, stronger effect = lower value 1 | locus YGR135W, strain pre9, stronger effect = lower value 1.01 | locus YGR252W, strain gcn5, stronger effect = lower value 0.973 | locus YHR013C, strain ard1, stronger effect = lower value 0.885 | locus YHR027C, strain rpn1, stronger effect = lower value 0.992 | locus YHR079C, strain IRE1 (second series), stronger effect = lower value 1.01 | locus YHR094C, strain hxt1, stronger effect = lower value 0.997 | locus YHR129C, strain ARP1, stronger effect = lower value 0.932 | locus YHR142W, strain chs7, stronger effect = lower value 0.931 | locus YHR200W, strain rpn10, stronger effect = lower value 1.01 | locus YIL066C, strain RNR3, stronger effect = lower value 0.927 | locus YIL073C, strain SPO22, stronger effect = lower value 0.781 | locus YIL125W, strain kgd1, stronger effect = lower value 1 | locus YIR030C, strain dcg1, stronger effect = lower value 1 | locus YJL092W, strain hpr5, stronger effect = lower value 0.984 | locus YJL095W, strain BCK1 (second series), stronger effect = lower value 0.996 | locus YJL115W, strain asf1, stronger effect = lower value 0.988 | locus YJL134W, strain LCB3, stronger effect = lower value 0.993 | locus YJL154C, strain vps35, stronger effect = lower value 0.995 | locus YJL166W, strain qcr8, stronger effect = lower value 0.989 | locus YJL168C, strain set2, stronger effect = lower value 1 | locus YJL187C, strain SWE1 (second series), stronger effect = lower value 0.925
active: locus YAL013W, strain DEP1, stronger effect = lower value 0.7 | locus YDL074C, strain BRE1, stronger effect = lower value 0.447 | locus YDR159W, strain sac3, stronger effect = lower value 0.596 | locus YDR195W, strain ref2 0.209 | locus YDR392W, strain spt3, stronger effect = lower value 0.531 | locus YER155C, strain BEM2, stronger effect = lower value 0.295 | locus YGR229C, strain SMI1, stronger effect = lower value 0.584 | locus YHR079C, strain IRE1, stronger effect = lower value 0.538 | locus YJL095W, strain BCK1, stronger effect = lower value 0.756 and 0.227 | locus YJL129C, strain trk1, stronger effect = lower value 0.814 | locus YJL164C, strain tpk1, stronger effect = lower value 0.904
0.968 (inactive) and 0.298 (active): locus YHR030C, strain SLT2, stronger effect = lower value
